# Experimental data reported in the supplement of paper PMC6518042.
# System: Pectobacterium parmentieri SCC3193
# Test: DuctApe activity index (growth/respiration on compound as sole nutrient source, blank-subtracted) (activity index (0-3)); higher = stronger utilization of the compound, active = 3 or more
# Procedure: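 Biolog Phenotype Microarray plates PM1, PM2A (carbon), PM3 (nitrogen) and PM4 (phosphorus/sulfur) inoculated with P. parmentieri SCC3193 in M9-C minimal salts medium with Biolog dye A, and read in the OmniLog for 46 h. Each well was tested in triplicate and the experiment was run twice. DuctApe computed a blank-subtracted activity index (AV, 0-3) from the mean curves; growth is positive at AV >= 3 and negative at AV <= 2.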
# [1] = nutrient role (plate category): carbon
# [2] = nutrient role (plate category): phosphate & sulphur
# [3] = nutrient role (plate category): nitrogen
compound,measurement,setting,value
OC[C@@H](O)[C@@H](O)CO [i-Erythritol],DuctApe activity index,[1],0 (inactive)
O=S(O)(O)=S [Thiosulfate],DuctApe activity index,[2],0 (inactive)
O=C(O)c1ccccc1O [2-Hydroxybenzoic acid],DuctApe activity index,[1],0 (inactive)
N=C(N)NCCC[C@H](N)C(=O)O [L-Arginine],DuctApe activity index,[1],0 (inactive)
same,DuctApe activity index,[3],0 (inactive)
O=C[C@H](O)[C@H](O)[C@@H](O)CO [L-Lyxose],DuctApe activity index,[1],0 (inactive)
N[C@@H](CS(=O)O)C(=O)O [L-Cysteine Sulfinic acid],DuctApe activity index,[2],0 (inactive)
CC(=O)N[C@@H]1[C@@H](O)[C@H](O)[C@@H](CO)O[C@@H]1O [N-Acetyl-D-Glucosamine],DuctApe activity index,[1],3 (active)
same,DuctApe activity index,[3],3 (active)
O=S1(=O)CCCC1 [Tetramethylene Sulfone],DuctApe activity index,[2],0 (inactive)
N[C@@H](CCC(=O)O)C(=O)O [L-Glutamic acid],DuctApe activity index,[1],2 (inactive)
same,DuctApe activity index,[3],1 (inactive)
N[C@H](CC(=O)O)C(=O)O [D-Aspartic acid],DuctApe activity index,[1],3 (active)
same,DuctApe activity index,[3],2 (inactive)
OC[C@@H](O)C(O)[C@H](O)CO [D-Arabitol],DuctApe activity index,[1],0 (inactive)
C[C@H](N)C(=O)N[C@H](C(=O)O)[C@@H](C)O,DuctApe activity index,[3],0 (inactive)
CC(=O)N[C@H]1C(O)O[C@H](CO)[C@H](O)[C@@H]1O (stereo partly drawn) [N-Acetyl-D-Galactosamine],DuctApe activity index,[1],3 (active)
same,DuctApe activity index,[3],3 (active)
O=C1CC[C@@H](C(=O)O)N1 [L-Pyroglutamic acid],DuctApe activity index,[1],0 (inactive)
same,DuctApe activity index,[3],0 (inactive)
NC(=O)[C@H]1O[C@@H](O)[C@H](O)[C@@H](O)[C@@H]1O [Glucuronamide],DuctApe activity index,[1],0 (inactive)
same,DuctApe activity index,[3],2 (inactive)
